Dicer inh = inhibitors of Dicer pre-microRNA processing, primary screen, biochemical, cat-ELCCA, chemiluminescence; 6% of 47,000 active; cat-ELCCA pre-miR-21 Dicer processing; active compounds read high; AID 1347074, 2019; Endoribonuclease Dicer (Homo sapiens), Q9UPY3; z-score at 25 µM; in the data active = z-score above about 3, passing the limit was not always enough;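 note: plate controls were vehicle for no effect and no enzyme for full effect; higher signal means more uncleaved substrate so more Dicer inhibition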
Target sequence (Q9UPY3 whole entry, looked up): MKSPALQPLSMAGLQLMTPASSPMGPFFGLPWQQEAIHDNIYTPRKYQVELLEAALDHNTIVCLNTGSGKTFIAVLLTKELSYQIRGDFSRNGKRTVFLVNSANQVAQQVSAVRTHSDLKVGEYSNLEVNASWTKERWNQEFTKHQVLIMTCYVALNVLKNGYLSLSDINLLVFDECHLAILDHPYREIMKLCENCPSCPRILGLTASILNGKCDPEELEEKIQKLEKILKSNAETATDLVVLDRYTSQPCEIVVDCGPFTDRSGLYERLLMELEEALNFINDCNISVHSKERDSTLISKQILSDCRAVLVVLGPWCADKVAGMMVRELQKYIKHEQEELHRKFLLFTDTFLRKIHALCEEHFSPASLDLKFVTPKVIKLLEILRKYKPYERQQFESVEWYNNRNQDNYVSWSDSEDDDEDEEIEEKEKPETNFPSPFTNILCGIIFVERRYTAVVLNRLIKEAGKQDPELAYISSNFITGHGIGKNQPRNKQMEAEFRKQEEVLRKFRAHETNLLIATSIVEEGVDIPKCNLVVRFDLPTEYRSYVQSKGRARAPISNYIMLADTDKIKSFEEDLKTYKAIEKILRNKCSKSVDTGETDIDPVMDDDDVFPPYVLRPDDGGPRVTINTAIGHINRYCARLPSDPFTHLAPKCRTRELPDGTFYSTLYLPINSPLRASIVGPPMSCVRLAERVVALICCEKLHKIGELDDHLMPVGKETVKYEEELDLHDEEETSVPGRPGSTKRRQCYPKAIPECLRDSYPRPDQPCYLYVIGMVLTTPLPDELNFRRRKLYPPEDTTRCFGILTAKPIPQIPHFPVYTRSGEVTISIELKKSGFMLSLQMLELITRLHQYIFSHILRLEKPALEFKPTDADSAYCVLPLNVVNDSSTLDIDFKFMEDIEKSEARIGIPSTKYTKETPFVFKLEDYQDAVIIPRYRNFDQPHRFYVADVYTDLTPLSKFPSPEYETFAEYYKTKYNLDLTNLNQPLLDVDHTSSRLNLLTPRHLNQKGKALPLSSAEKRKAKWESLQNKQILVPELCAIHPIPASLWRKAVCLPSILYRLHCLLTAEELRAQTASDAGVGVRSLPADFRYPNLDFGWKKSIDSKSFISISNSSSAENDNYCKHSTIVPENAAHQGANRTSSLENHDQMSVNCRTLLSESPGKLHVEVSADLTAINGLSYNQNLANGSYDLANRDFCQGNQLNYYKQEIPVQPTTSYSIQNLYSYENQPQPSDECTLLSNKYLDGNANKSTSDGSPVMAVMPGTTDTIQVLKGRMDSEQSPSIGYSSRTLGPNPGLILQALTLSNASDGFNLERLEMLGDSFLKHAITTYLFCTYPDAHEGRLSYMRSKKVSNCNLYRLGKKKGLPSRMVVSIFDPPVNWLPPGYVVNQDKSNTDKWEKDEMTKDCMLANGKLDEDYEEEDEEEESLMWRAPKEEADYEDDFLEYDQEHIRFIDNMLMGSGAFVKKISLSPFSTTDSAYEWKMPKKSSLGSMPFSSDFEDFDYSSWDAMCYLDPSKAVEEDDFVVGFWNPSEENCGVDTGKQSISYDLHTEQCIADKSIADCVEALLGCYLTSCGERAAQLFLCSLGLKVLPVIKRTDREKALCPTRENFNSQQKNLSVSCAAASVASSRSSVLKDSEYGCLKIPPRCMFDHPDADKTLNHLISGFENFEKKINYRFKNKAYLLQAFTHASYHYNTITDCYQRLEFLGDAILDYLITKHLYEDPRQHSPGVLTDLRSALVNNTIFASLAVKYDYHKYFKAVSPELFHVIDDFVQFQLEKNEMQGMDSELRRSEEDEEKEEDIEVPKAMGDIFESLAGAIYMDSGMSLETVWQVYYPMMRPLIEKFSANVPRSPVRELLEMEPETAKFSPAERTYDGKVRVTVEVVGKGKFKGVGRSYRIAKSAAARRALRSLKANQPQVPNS
* hit, by the source's call. The entries come from a sample that favours hits as a whole.

SMILES	Dicer inh
O=C(Nc1csc(C(F)(F)F)c1-c1ccccc1)C(Cl)(Cl)Cl	-0.5
Cc1cc(C(=O)N/N=C/N(C)C)nn1-c1c(Cl)cc(Cl)cc1Cl	0.95
COC(=O)c1c(C)[nH]c(C)c1/C=C(\C#N)C(=O)c1ccc(Cl)cc1	-8.2
CCCNC(=O)Nc1n[nH]c(Nc2ccc(Cl)cc2)n1	2.4
CCCCNc1c([N+](=O)[O-])c(=O)sc2ccccc12	7*
COc1cc(C2Nc3ccccc3-c3nnc(SC)nc3O2)ccc1O (stereo unspecified)	27
Cc1nn2c3ccccc3n(CC(=O)c3ccccc3)c2nc1=O	-0.28
CCCc1c(O)nc2ccccn2c1=O	0.21
Cc1cc(C)c2c(C)nn(-c3ccc(C)c(C)c3)c2n1	-3.5
Cc1ccc(S(=O)(=O)NC(C)c2ccccc2)cc1-c1nnc2c3ccccc3c(C)nn12 (stereo unspecified)	0.34
COC(=O)c1csc(S(=O)(=O)NC2CCCCNC2=O)c1OC (stereo unspecified)	4*
COC(=O)c1cn(C(=O)c2ccco2)c2ccccc12	-0.78
CCOC(=O)CCCCCN1C(=O)c2cccc3cccc(c23)C1=O	-0.47
O=C(Nc1ccc(F)cc1F)c1cccs1	6.4*
COc1cccc(NC(=S)NNC(=O)c2ccc(N(C)C)cc2)c1	1.6
CCN(CC)C(=O)Nc1ccc(OC)cc1	0.09
CC1(C)CC(=O)C=C(SCCS(=O)(=O)c2ccccc2)S1	1.9
O=C1CC2(CCCc3ccccc32)C(=O)N1CN1CCOCC1 (stereo unspecified)	1.8
CC(C)(CO)NC(=O)c1sc2ccccc2c1Cl	-0.76
CC(=O)[C@H]1CC[C@H]2[C@@H]3CCC4=CC(=O)CC[C@]4(C)[C@H]3CC[C@]12C	1.4
O=C(O)C1C2C=CC3(CN(CCc4ccccc4)C(=O)C13)O2 (stereo unspecified)	-0.96
CCSc1nnc2nc3c4ccccc4c4ccccc4c3nn12	1.3
COC(=O)c1ccc(OCC(F)(F)F)nc1	-0.41
C=CCOc1ccc(C2/C(=C(\O)c3ccc(OCC)cc3)C(=O)C(=O)N2c2nnc(C)s2)cc1 (stereo unspecified)	1.6
O=C(CCSc1nnc(NC2=NS(=O)(=O)c3ccccc32)s1)Nc1ccccc1	3.2*
SMILES	Dicer inh
Nc1ccc(SC(C[N+](=O)[O-])c2ccc(F)cc2)cc1 (stereo unspecified)	-7.8
COc1ccc(Nc2n[nH]c3c2CCc2ccccc2-3)cc1	2.3
O=C(c1cccc2ccccc12)N1CCc2[nH]c3ccc(F)cc3c2C1	-0.03
COc1ccccc1-n1cnc2cc(NCc3ccco3)ccc21	6.5*
Cc1onc(-c2ccccc2)c1C(=O)NCCNC(=O)c1c(-c2ccccc2)noc1C	1.2
CCOC(=O)c1c(NC(=O)CCC(=O)O)sc2c1CCCC2	2.2
CCn1c[n+](CC(O)COc2ccccc2OC)c2ccccc21 (stereo unspecified)	7.7*
COC(=O)C1=C(C)NC2=C(C(=O)CC(C)(C)C2)C1c1ccccn1 (stereo unspecified)	0.16
CCOC(=O)n1c(=S)oc2ccccc21	1.6
Cc1cc(=O)[nH]n(-c2ccccc2)c1=O	2
CCc1ccc(C2C(C(=O)OCC3CCCO3)=C(C)NC3=C2C(=O)CCC3)cc1 (stereo unspecified)	-0.06
Cc1cc(C)c2nc(Nc3nc4ccccc4c(=O)[nH]3)nc(C)c2c1	3
O=C(Nn1cnnc1)c1c(F)cccc1F	-0.3
CN1C(=O)CC(NCc2ccc3c(c2)OCO3)C1=O (stereo unspecified)	-0.41
COC(=O)C1=C(C)Nc2nnnn2C1c1ccc(OCc2ccccc2)c(OC)c1 (stereo unspecified)	-1.3
O=C(Cc1c(F)cccc1Cl)NC(=O)Nc1ccc(Cl)cc1	0.22
CCCOc1ccccc1C1C(C(=O)OC(C)C)=C(C)Nc2nnnn21 (stereo unspecified)	-0.05
COc1ccccc1N1CCN(C(=O)c2cc(C)on2)CC1	-0.05
NC(=O)Cn1c(=O)n(-c2cccc(Cl)c2)c(=O)c2cc(-c3ccccc3)sc21	-0.38
O=C1CC(c2ccco2)CC2=C1C(c1ccccc1)n1c(nc3ccccc31)N2 (stereo unspecified)	-1.7
Cc1ccc(S(=O)(=O)Nc2n[nH]c(-c3ccc(C(C)(C)C)cc3)c2Br)cc1	-6
O=C1NCCN1CCNC(=S)NC1CC1	-2.4
COCCN1C(=O)CC(C(=O)OC)=C1C	1.7
Cc1ccc(C2N3CC4(C)CN2CC(C)(C3)C4)cc1 (stereo unspecified)	3*
O=C(Cc1ccccc1Cl)N/N=C(/C(=O)O)c1ccccc1	-1.6
SMILES	Dicer inh
CCOC(=O)CSc1nc(NC)c2c3c(sc2n1)CCCC3	3.2*
COc1ccc(-c2noc(-c3ccc(C)c(C)c3)n2)cc1OC	1.5
CC(C)CNc1nc(Oc2ccc(=O)n(-c3ccccc3)n2)nc(N2CCOCC2)n1	3.6*
CCOc1cc(C2Nc3cccc4cccc(c34)N2)ccc1O	2.9
CCOC(=O)CSc1nc(-c2ccccc2OC)nc(C)c1C(C)=O	2.2
COc1ccc(C)cc1NC(c1cccnc1)c1ccc2cccnc2c1O (stereo unspecified)	2.3
CCOc1ccc(-c2nn3c(Cc4ccccc4)nnc3s2)cc1	-0.68
Clc1ccc(CN2C3=NCCCN3c3ccccc32)cc1	0.55
CS(=O)(=NS(=O)(=O)c1cc(Cl)ccc1Cl)c1ccc(Cl)cc1 (stereo unspecified)	4.1*
O=C1CC(N2CCN(c3ccc(O)cc3)CC2)C(=O)N1c1ccccc1 (stereo unspecified)	-1.4
O=C(NCc1ccccc1)N1CC2C=CC1C2 (stereo unspecified)	6.2*
Cc1ccc(Nc2nc(-c3ccc(O)c(O)c3)cs2)nc1	2.1
CC(C)S(=O)(=O)c1cnc(COc2ccc(C(C)(C)C)cc2)nc1N	-1.3
CCOC(=O)c1cnn(-c2ccccc2)c1NC(=O)Nc1cccc(Cl)c1	-0.56
CCCCN1C(=O)C(O)(CC(=O)c2ccc(OCC)cc2)c2cc(Br)ccc21 (stereo unspecified)	0.25
O=C(Nc1nc2c(ccc3ccccc32)s1)c1ccco1	5.7*
Cc1nc(N2CCOCC2)c(C#N)c(C)c1[N+](=O)[O-]	0.54
CC(C)OC(=O)c1cc2ccccc2c(=O)s1	-0.39
O=C(Cc1ccc(Cl)cc1)c1ccc(O)cc1O	4.1*
O=C(O)CSCC(=O)N1CCN(c2nc(-c3ccccc3)ns2)CC1	1.2
Cc1ccn2cc(-c3cccc(S(=O)(=O)N4CCOCC4)c3)nc2c1	-0.79
CN(Cc1ccccc1)S(=O)(=O)Cc1ccccc1	0.64
CCOc1ccc2c(c1)CN(Cc1ccc(Cl)cc1)CO2	1.1
Cn1c(=O)n(CC(=O)O)c(=O)c2c1nc1n2CCCN1c1ccc(Br)cc1	-0.92
CCOc1ccc(C(Nc2ccccn2)c2ccc3ccc(C)nc3c2O)cc1C (stereo unspecified)	3.5*
CCOC(=O)C1=C(C)NC2=C(C(=O)CC(c3ccc(OC)cc3)C2)C1c1ccc(O)c(OC)c1 (stereo unspecified)	-0.1
O=C1C(c2cc(Cl)cc(Cl)c2)=C(O)c2ccccc21	-0.75
CC(=O)c1cc2cc(Cl)cc(Cl)c2o1	1
Cc1cc2nc(-c3ccccc3)cc(C(F)(F)F)n2n1	0.41
Cc1nnc(Nc2ccc(Cl)cc2)s1	2.8

Screening results as filed in PubChem.
